{"source": "PubChem BioAssay (EPA / NIEHS)", "note": "Values joined by “and” are separate entries in the source; they are usually repeats but may differ in a detail not shown here. Equal values may be shown once. A structure can be active in one record and inactive in another. Active and inactive are the calls of the source. The calls were made as follows: active = hit-call score of the fitted dose curve at least 0.9, where 1 is the maximum; inactive = score below 0.9."}
{"read-out": "Phosphatase and tensin (PTEN), PTEN (gene 5728)", "test": "LTEA_HepaRG_PTEN: Life Technologies and Expression Analysis (LTEA) Assay for Phosphatase and tensin (PTEN) using HepaRG (AID 2283523)", "details": "mRNA level, 48 h; actives raise or lower the signal", "in_short": "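HepaRG, 48 h exposure, 8-pt half-log series from 100 uM top, 0.5% DMSO vehicle, duplicates. Readout: Fluidigm qRT-PCR of PTEN transcript; housekeeping normalization (ACTB, GAPDH, POLR2A). Gain or loss fitted relative to DMSO baseline.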"}
{"smiles": "CC1(c2ccc(Oc3ccccc3)cc2)OC(=O)N(Nc2ccccc2)C1=O", "note": "(stereo not drawn)", "outcome": "inactive"}
{"smiles": "CC(C)N(C(=O)COc1nnc(C(F)(F)F)s1)c1ccc(F)cc1", "outcome": "inactive"}
{"smiles": "O=S(=O)(O)C(F)(F)C(F)(F)C(F)(F)C(F)(F)C(F)(F)C(F)(F)C(F)(F)C(F)(F)F", "outcome": "inactive"}
{"smiles": "CCOCN(C(=O)CCl)c1c(C)cccc1CC", "outcome": "inactive"}
{"smiles": "CC(C)(C)C(O)C(Oc1ccc(Cl)cc1)n1cncn1", "note": "(stereo not drawn)", "outcome": "inactive"}
{"smiles": "Oc1ccc(Cl)cc1Cc1ccccc1", "AC50": "86 µM (active)", "outcome": "inactive"}
{"smiles": "CCN(CC)C(=O)SCc1ccc(Cl)cc1", "outcome": "inactive"}
{"smiles": "CCC(C)(C)C(=O)OC1=C(c2ccc(Cl)cc2Cl)C(=O)OC12CCCCC2", "outcome": "inactive"}
{"smiles": "O=S1OCC2C(CO1)C1(Cl)C(Cl)=C(Cl)C2(Cl)C1(Cl)Cl", "note": "(stereo not drawn)", "outcome": "inactive"}
{"smiles": "CNC(=O)Oc1ccccc1OC(C)C", "outcome": "inactive"}
{"smiles": "Oc1cc(Cl)ccc1Oc1ccc(Cl)cc1Cl", "outcome": "inactive"}
{"smiles": "CC1(C)C(C=C(Cl)Cl)C1C(=O)OC(C#N)c1ccc(F)c(Oc2ccccc2)c1", "note": "(stereo not drawn)", "outcome": "inactive"}
{"smiles": "CCC(C)Nc1c([N+](=O)[O-])cc(C(C)(C)C)cc1[N+](=O)[O-]", "note": "(stereo not drawn)", "outcome": "inactive"}
{"smiles": "COP(=S)(OC)Oc1ccc(SC)c(C)c1", "outcome": "inactive"}
{"smiles": "CCOC1Oc2ccc(OS(C)(=O)=O)cc2C1(C)C", "note": "(stereo not drawn)", "outcome": "inactive"}
{"smiles": "N#Cc1c(Cl)c(Cl)c(Cl)c(C#N)c1Cl", "AC50": "68.7 µM (active)"}
{"smiles": "O=[N+]([O-])/N=C1\\NCCN1Cc1ccc(Cl)nc1", "outcome": "inactive"}
{"smiles": "C[C@H]1[C@H](c2ccc(Cl)cc2)SC(=O)N1C(=O)NC1CCCCC1", "outcome": "inactive"}
{"smiles": "CN1CSC(=S)N(C)C1", "outcome": "inactive"}
{"smiles": "COP(=S)(OC)Oc1ccc([N+](=O)[O-])cc1", "outcome": "inactive"}
{"smiles": "O=C1c2ccccc2C(=O)N1SC(Cl)(Cl)Cl", "outcome": "inactive"}
{"smiles": "C#CCN1C(=O)COc2cc(F)c(N3C(=O)C4=C(CCCC4)C3=O)cc21", "outcome": "inactive"}
{"read-out": "solute carrier (SLC22A1), SLC22A1 (gene 6580)", "test": "LTEA_HepaRG_SLC22A1: Life Technologies and Expression Analysis (LTEA) Assay for solute carrier (SLC22A1) using HepaRG (AID 2283524);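 as to AC50: differentiated human HepaRG liver cells in serum-free induction medium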", "details": "mRNA level, 48 h; actives raise or lower the signal", "in_short": "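qRT-PCR readout (TaqMan, Fluidigm arrays) of SLC22A1 transcript, normalized to three housekeeping genes; bidirectional curve fit relative to 0.5% DMSO vehicle. Differentiated human HepaRG cells, 48 h chemical exposure, top concentration 100 uM, half-log steps, eight points.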"}
{"smiles": "CC1(c2ccc(Oc3ccccc3)cc2)OC(=O)N(Nc2ccccc2)C1=O", "note": "(stereo not drawn)", "AC50": "13.5 µM (active)"}
{"smiles": "CC(C)N(C(=O)COc1nnc(C(F)(F)F)s1)c1ccc(F)cc1", "AC50": "39.5 µM (active)"}
{"smiles": "O=S(=O)(O)C(F)(F)C(F)(F)C(F)(F)C(F)(F)C(F)(F)C(F)(F)C(F)(F)C(F)(F)F", "AC50": "90.2 µM (active) and 89.8 µM (active) and 83.1 µM (active)", "outcome": "inactive"}
{"smiles": "CCOCN(C(=O)CCl)c1c(C)cccc1CC", "AC50": "81.1 µM (active)"}
{"smiles": "CC(C)(C)C(O)C(Oc1ccc(Cl)cc1)n1cncn1", "note": "(stereo not drawn)", "outcome": "inactive"}
{"smiles": "Oc1ccc(Cl)cc1Cc1ccccc1", "AC50": "91.8 µM (active) and 91.6 µM (active)", "outcome": "inactive"}
{"smiles": "CCN(CC)C(=O)SCc1ccc(Cl)cc1", "outcome": "inactive"}
{"smiles": "CCC(C)(C)C(=O)OC1=C(c2ccc(Cl)cc2Cl)C(=O)OC12CCCCC2", "outcome": "inactive"}
{"smiles": "O=S1OCC2C(CO1)C1(Cl)C(Cl)=C(Cl)C2(Cl)C1(Cl)Cl", "note": "(stereo not drawn)", "AC50": "63 µM (active)"}
{"smiles": "CNC(=O)Oc1ccccc1OC(C)C", "outcome": "inactive"}
{"smiles": "Oc1cc(Cl)ccc1Oc1ccc(Cl)cc1Cl", "AC50": "86 µM (active)", "outcome": "inactive"}
{"smiles": "CC1(C)C(C=C(Cl)Cl)C1C(=O)OC(C#N)c1ccc(F)c(Oc2ccccc2)c1", "note": "(stereo not drawn)", "outcome": "inactive"}
{"smiles": "CCC(C)Nc1c([N+](=O)[O-])cc(C(C)(C)C)cc1[N+](=O)[O-]", "note": "(stereo not drawn)", "outcome": "inactive"}
{"smiles": "COP(=S)(OC)Oc1ccc(SC)c(C)c1", "outcome": "inactive"}
{"smiles": "CCOC1Oc2ccc(OS(C)(=O)=O)cc2C1(C)C", "note": "(stereo not drawn)", "AC50": "71.9 µM (active)"}
{"smiles": "N#Cc1c(Cl)c(Cl)c(Cl)c(C#N)c1Cl", "AC50": "61.5 µM (active)"}
{"smiles": "O=[N+]([O-])/N=C1\\NCCN1Cc1ccc(Cl)nc1", "AC50": "50 µM (active)"}
{"smiles": "C[C@H]1[C@H](c2ccc(Cl)cc2)SC(=O)N1C(=O)NC1CCCCC1", "AC50": "50 µM (active)"}
{"smiles": "CN1CSC(=S)N(C)C1", "outcome": "inactive"}
{"smiles": "COP(=S)(OC)Oc1ccc([N+](=O)[O-])cc1", "outcome": "inactive"}
{"smiles": "O=C1c2ccccc2C(=O)N1SC(Cl)(Cl)Cl", "outcome": "inactive"}
{"smiles": "C#CCN1C(=O)COc2cc(F)c(N3C(=O)C4=C(CCCC4)C3=O)cc21", "outcome": "inactive"}
